In publication PMC7826789 (International Journal of Molecular Sciences, 2021):

How the values were obtained:
[1] = test system: T1, PIP5K2B; conditions: Compound Concentration (nM):1000
T1 construct: gene PIP4K2B

[2] = test system: T2, PIP5K2C; conditions: Compound Concentration (nM):1000
T2 construct: gene PIP4K2C

[3] = test system: T3, PKAC-alpha; conditions: Compound Concentration (nM):1000
T3 construct: gene PRKACA

[4] = test system: T4, PKAC-beta; conditions: Compound Concentration (nM):1000
T4 construct: gene PRKACB

[5] = test system: PKMYT1; conditions: Compound Concentration (nM):1000
[6] = test system: PKN1; conditions: Compound Concentration (nM):1000
[7] = test system: PKN2; conditions: Compound Concentration (nM):1000
[8] = test system: PKNB(M.tuberculosis); conditions: 1 µM
[9] = test system: PLK1; conditions: Compound Concentration (nM):1000
[10] = test system: PLK2; conditions: Compound Concentration (nM):1000
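Also: KINOMEscan scanMAX binding as percent activity remaining versus control; lower means stronger binding.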

SMILES	Percent Control [1] [%]	Percent Control [2] [%]	Percent Control [3] [%]	Percent Control [4] [%]	Percent Control [5] [%]	Percent Control [6] [%]	Percent Control [7] [%]	Percent Control [8] [%]	Percent Control [9] [%]	Percent Control [10] [%]
CN(C)CCNC(=O)Nc1ccc(N(C)c2ccnc(Nc3ccc(CS(C)(=O)=O)cc3)n2)cc1.Cl [GW830900A]	33	3.7	100	100	100	83	64	94	86	100
Cc1cc(O)cc(C)c1/C=C/c1cncc(C(N)=O)c1 [GW435821X]	100	84	100	100	74	100	65	99	100	93
COc1ccc2c(-c3ccnc(Nc4cccc(OC(F)(F)F)c4)n3)cnn2n1 [GW810372X]	100	32	100	100	100	100	76	82	91	100
COc1cc(C=NNc2ncnc3c2cnn3-c2ccccc2)ccc1O [GW513184X]	59	1.4	100	100	100	81	100	86	100	37
COc1cc(N2CCN(C(C)C)CC2)ccc1Nc1nc(Nc2ccc(F)cc2C(=O)NC[C@@H](O)CO)c2cc[nH]c2n1 [GSK1392956A]	100	94	100	100	100	100	100	99	6.3	100
O=C(Nc1n[nH]c2nc(-c3ccc(O)cc3)c(Br)cc12)C1CC1 [SB-725317]	100	91	100	100	100	89	100	31	100	83
CCc1ccc(Oc2nccc(-c3c(-c4ccc(F)cc4)ncn3C3CCNCC3)n2)cc1 [SB-242719]	100	100	36	31	89	94	91	81	98	77
COc1ccccc1-c1cc(/C=C2\C(=O)Nc3ncc(Br)cc32)cc(Br)c1O [GW442130X]	100	100	95	100	100	100	36	74	95	100
COc1cccc(-c2c[nH]c3c(N/N=C/c4ccncc4)ncnc23)c1 [GW814408X]	100	9.1	100	100	100	100	100	99	95	100
Cl.O=C(Nc1ccc(Oc2ccc3[nH]c(NC(=O)c4ccccc4)nc3c2)cc1)Nc1cc(C(F)(F)F)ccc1F [GW709042A]	100	97	100	100	100	100	60	88	100	98
COc1ccc(COc2ccc(Cc3cnc(N)nc3N)cc2OC)cc1 [GW632580X]	100	100	91	100	100	82	100	69	100	100
O=C1Nc2ccc(C(=O)c3ccco3)cc2C1=Cc1cc(Cl)c(O)c(Cl)c1 [GW406108X]	95	65	100	100	100	83	63	90	49	27
Cl.O=C(O[C@H]1CN[C@H](C#Cc2cc3ncnc(Nc4ccc5c(cnn5Cc5ccccc5)c4)c3s2)C1)N1CCOCC1 [GSK200398A]	100	98	100	93	96	88	69	91	76	92
CN1CCN(C(=O)c2ccc(NC(=O)Nc3ccc(N(C)c4ccnc(Nc5ccc(CS(C)(=O)=O)cc5)n4)cc3)cc2)CC1.Cl [GW830263A]	17	0.9	100	100	96	70	100	87	100	100
CCn1c(-c2nonc2N)nc2c(C#CC(C)(C)O)nc(OCCNC)cc21.Cl [GSK949675]	100	78	21	16	100	9.3	100	0.7	100	100
C[C@@H](Oc1cc(-n2cnc3ccc(OC4CCN(C)CC4)cc32)sc1C(N)=O)c1ccccc1Cl [GSK579289A]	52	75	100	100	81	72	57	35	–	13
COc1cc2ncnc(Nc3ccc4c(cnn4Cc4ccccc4)c3)c2cc1OC.Cl [GW282449A]	100	73	100	37	100	100	100	100	91	100
CN(C)c1cc2c(Nc3ccc4c(cnn4Cc4ccccc4)c3)ncnc2cn1 [GW282974X]	100	100	100	95	73	90	88	68	71	100
Cl.c1ccc(Cc2nc3ccc(Nc4ncnc5ccccc45)cc3[nH]2)cc1 [GR269666A]	100	71	100	100	100	92	100	100	80	100
CCS(=O)(=O)c1ccc(OC)c(Nc2ncc(-c3cccc(OC)c3)o2)c1 [GW580509X]	91	11	100	100	100	100	100	100	92	86
